# From PubChem BioAssay (EPA / NIEHS)
# Where “and” joins values, the source holds several entries; their conditions need not be identical. Equal entries are not always repeated. Records with an inconclusive call do not appear. Calls of active or inactive are those of the source. Rule for the calls: active = hit-call score of the fitted dose curve at least 0.9, where 1 is the maximum; inconclusive = response in the unintended direction; inactive = score below 0.9.
# Legend:
# [1] = target: human Adenosine A1 Receptor (AdoRA1), ADORA1 (gene 134) (UniProt P30542); test: NVS_GPCR_hAdoRA1: NovaScreen (NVS) G Protein-Coupled Receptor Assay for human Adenosine A1 Receptor (AdoRA1) (AID 2283254)
# human Adenosine A1 Receptor (AdoRA1), ADORA1 (gene 134), sequence (P30542 whole entry, looked up): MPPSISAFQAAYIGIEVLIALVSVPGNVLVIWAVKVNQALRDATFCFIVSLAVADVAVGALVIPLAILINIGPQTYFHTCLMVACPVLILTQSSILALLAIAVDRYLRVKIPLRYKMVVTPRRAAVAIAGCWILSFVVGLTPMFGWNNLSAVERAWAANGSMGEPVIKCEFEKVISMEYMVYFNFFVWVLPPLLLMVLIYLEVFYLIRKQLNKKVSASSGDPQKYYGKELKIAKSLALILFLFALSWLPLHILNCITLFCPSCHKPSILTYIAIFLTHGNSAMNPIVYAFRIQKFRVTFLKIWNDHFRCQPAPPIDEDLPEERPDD
# Method: NVS_GPCR_hAdoRA1 is a biochemical, single-readout assay that uses extracted gene-proteins from Human cortical membranes in a tissue-based cell-free assay. Measurements were taken 1 hour after chemical dosing in a 96-well plate.NVS_GPCR_hAdoRA1 is one of one assay component(s) measured or calculated from the NVS_GPCR_hAdoRA1 assay. It is designed to make measurements of radioligand binding, a form of binding reporter, as detected with scintillation counting signals by Filter-based radiodetection technology.Data from the assay component NVS_GPCR_hAdoRA1 was analyzed into 1 assay endpoint. This assay endpoint, NVS_GPCR_hAdoRA1, was analyzed in the positive analysis fitting direction relative to DMSO as the negative control and baseline of activity. Using a type of binding reporter, loss-of-signal activity can be used to understand changes in the binding as they relate to the gene ADORA1. Furthermore, this assay endpoint can be referred to as a primary readout, because the performed assay has only produced 1 assay endpoint. To generalize the intended target to other relatable targets, this assay endpoint is annotated to the gpcr intended target family, where the subfamily is rhodopsin-like receptor.
# Binding assays used specific radioligands (tritiated, iodinated) with non-radioactive competitive displacement ligands in agonist or antagonist protocols (as indicated) and various reference compounds and inhibitors to titrate specific binding to receptors and transporters. Most enzyme assays (CYPs, kinases, phosphatases, proteases, HDACs) used recombinant protein and specific substrates (fluorescence mostly, some colorimetric and radioactive) and inhibitors, followed by a biochemical separation of substrate and product. All assays for the biochemical HTS were initially run in duplicate at a single concentration (10 uM for CYP450 assays and 25 uM for all others). […] Each assay was run with positive and negative controls, and concurrent controls on every plate. The follow-up (secondary) screen tested active chemical-pairs in concentration series, as well as a few additional assays not tested in the primary screen, some selected negative inactives, and several cases re-run in the concentration series for confirmatory purposes.
# [2] = target: guinea pig Opioid, Kappa 1 Receptor (OpiateK), OPRK1 (gene 100135587) (UniProt P41144); test: NVS_GPCR_gOpiateK: NovaScreen (NVS) G Protein-Coupled Receptor Assay for guinea pig Opioid, Kappa 1 Receptor (OpiateK) (AID 2283252);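 note: active means reduced radioligand binding relative to DMSO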
# guinea pig Opioid, Kappa 1 Receptor (OpiateK), OPRK1 (gene 100135587), sequence (P41144 whole entry, looked up): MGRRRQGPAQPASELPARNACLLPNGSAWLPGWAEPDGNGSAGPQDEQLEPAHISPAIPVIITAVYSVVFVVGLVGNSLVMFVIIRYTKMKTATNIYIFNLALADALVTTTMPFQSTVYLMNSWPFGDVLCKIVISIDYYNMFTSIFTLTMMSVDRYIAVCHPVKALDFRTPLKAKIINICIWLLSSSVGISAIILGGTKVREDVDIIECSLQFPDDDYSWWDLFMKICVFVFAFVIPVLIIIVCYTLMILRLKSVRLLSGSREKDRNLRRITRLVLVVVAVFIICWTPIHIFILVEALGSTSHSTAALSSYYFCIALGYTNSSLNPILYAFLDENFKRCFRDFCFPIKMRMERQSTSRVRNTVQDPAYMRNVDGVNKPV
# Method in brief: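 Radioligand binding to kappa opioid receptor in guinea pig cerebellar membranes, read by filtration and scintillation at 2 h. Compounds first tested in duplicate at 25 uM, then actives in concentration series; signal loss fitted against DMSO.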
# [3] = target: human Adenosine A2a Receptor (AdoRA2a), ADORA2A (gene 135) (UniProt P29274); test: NVS_GPCR_hAdoRA2a: NovaScreen (NVS) G Protein-Coupled Receptor Assay for human Adenosine A2a Receptor (AdoRA2a) (AID 2283256)
# human Adenosine A2a Receptor (AdoRA2a), ADORA2A (gene 135), sequence (P29274 whole entry, looked up): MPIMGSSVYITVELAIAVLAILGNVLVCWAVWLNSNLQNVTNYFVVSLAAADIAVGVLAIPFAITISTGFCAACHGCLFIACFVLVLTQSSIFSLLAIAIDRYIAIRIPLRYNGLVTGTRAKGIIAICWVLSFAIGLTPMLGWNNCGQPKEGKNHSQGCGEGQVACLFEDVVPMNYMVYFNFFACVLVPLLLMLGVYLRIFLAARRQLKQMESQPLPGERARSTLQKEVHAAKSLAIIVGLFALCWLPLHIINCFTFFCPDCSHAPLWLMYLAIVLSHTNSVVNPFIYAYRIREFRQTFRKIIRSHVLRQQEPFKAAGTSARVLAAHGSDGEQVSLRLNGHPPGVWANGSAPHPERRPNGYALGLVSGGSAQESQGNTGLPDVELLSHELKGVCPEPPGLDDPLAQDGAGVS
# Method: (§1) NVS_GPCR_hAdoRA2a is a biochemical, single-readout assay that uses extracted gene-proteins from HEK293 in a cell-free assay. Measurements were taken 1.5 hours after chemical dosing in a 96-well plate.NVS_GPCR_hAdoRA2a is one of one assay component(s) measured or calculated from the NVS_GPCR_hAdoRA2a assay. It is designed to make measurements of radioligand binding, a form of binding reporter, as detected with scintillation counting signals by Filter-based radiodetection technology.Data from the assay component NVS_GPCR_hAdoRA2a was analyzed into 1 assay endpoint. This assay endpoint, NVS_GPCR_hAdoRA2a, was analyzed in the positive analysis fitting direction relative to DMSO as the negative control and baseline of activity. […] Furthermore, this assay endpoint can be referred to as a primary readout, because the performed assay has only produced 1 assay endpoint. […]
# (§2) Binding assays used specific radioligands (tritiated, iodinated) with non-radioactive competitive displacement ligands in agonist or antagonist protocols (as indicated) and various reference compounds and inhibitors to titrate specific binding to receptors and transporters. Most enzyme assays (CYPs, kinases, phosphatases, proteases, HDACs) used recombinant protein and specific substrates (fluorescence mostly, some colorimetric and radioactive) and inhibitors, followed by a biochemical separation of substrate and product. […]
# [4] = target: guinea pig Leukotriene D4 Receptor (LTD4), CYSLTR1 (gene 100135514) (UniProt Q2NNR5); test: NVS_GPCR_gLTD4: NovaScreen (NVS) G Protein-Coupled Receptor Assay for guinea pig Leukotriene D4 Receptor (LTD4) (AID 2283248)
# guinea pig Leukotriene D4 Receptor (LTD4), CYSLTR1 (gene 100135514), sequence (Q2NNR5 whole entry, looked up): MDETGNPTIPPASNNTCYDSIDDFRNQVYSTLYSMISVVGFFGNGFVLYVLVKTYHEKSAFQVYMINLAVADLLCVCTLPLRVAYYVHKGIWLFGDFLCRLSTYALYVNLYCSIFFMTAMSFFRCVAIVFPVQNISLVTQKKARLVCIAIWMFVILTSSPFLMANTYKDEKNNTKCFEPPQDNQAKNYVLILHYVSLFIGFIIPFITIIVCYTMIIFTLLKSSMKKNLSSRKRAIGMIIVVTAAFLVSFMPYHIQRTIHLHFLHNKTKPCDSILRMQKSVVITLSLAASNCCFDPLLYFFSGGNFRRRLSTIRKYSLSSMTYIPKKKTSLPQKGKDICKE
# Method in brief: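 Guinea pig lung membrane preparation; bound radioligand measured by filter scintillation after 1 h, loss of signal versus DMSO marking displacement. Compounds tested at 25 uM in duplicate, hits retested to max 50 uM.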
# [5] = target: human Serotonin, 5-Hydroxytryptamine Receptor 6 (5HT6), HTR6 (gene 3362) (UniProt P50406); test: NVS_GPCR_h5HT6: NovaScreen (NVS) G Protein-Coupled Receptor Assay for human Serotonin, 5-Hydroxytryptamine Receptor 6 (5HT6) (AID 2283253)
# human Serotonin, 5-Hydroxytryptamine Receptor 6 (5HT6), HTR6 (gene 3362), sequence (P50406 whole entry, looked up): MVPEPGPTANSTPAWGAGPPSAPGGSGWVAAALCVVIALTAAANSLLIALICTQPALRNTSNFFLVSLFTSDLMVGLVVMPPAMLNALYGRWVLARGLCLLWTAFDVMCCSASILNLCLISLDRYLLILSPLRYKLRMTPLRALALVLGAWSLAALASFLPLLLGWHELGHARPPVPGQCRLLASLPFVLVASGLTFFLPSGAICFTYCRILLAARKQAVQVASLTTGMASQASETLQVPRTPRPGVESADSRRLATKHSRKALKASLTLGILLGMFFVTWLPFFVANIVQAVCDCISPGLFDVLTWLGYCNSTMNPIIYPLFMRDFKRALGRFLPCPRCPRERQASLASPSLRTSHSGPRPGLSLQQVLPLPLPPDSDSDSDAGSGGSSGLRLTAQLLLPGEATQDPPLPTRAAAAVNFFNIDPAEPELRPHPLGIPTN
# Method: as §1, with “NVS_GPCR_h5HT6” for “NVS_GPCR_hAdoRA2a”, “1 hour” for “1.5 hours”, “plate.NVS_GPCR_h5HT6” for “plate.NVS_GPCR_hAdoRA2a”, “NVS_GPCR_h5HT6,” for “NVS_GPCR_hAdoRA2a,”
# as §2
# [6] = system: bovine Histamine 1 Receptor (H1), gene 281231; test: NVS_GPCR_bH1: NovaScreen (NVS) G Protein-Coupled Receptor Assay for bovine Histamine 1 Receptor (H1) (AID 2283246)
# Method in brief: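 Hits from a 25 uM duplicate primary screen were retested in concentration series (top 50 uM); binding measured as scintillation-counted displacement of radioligand from bovine cerebellar membranes after 1 h, normalised to DMSO.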
# [7] = system: guinea pig Leukotriene B4 Receptor (LTB4), gene 100379538; test: NVS_GPCR_gLTB4: NovaScreen (NVS) G Protein-Coupled Receptor Assay for guinea pig Leukotriene B4 Receptor (LTB4) (AID 2283247)
# Method in brief: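 Membranes from guinea pig spleen incubated 2 h with radioligand and compound; bound counts measured by filtration and scintillation. Screened first at 25 uM in duplicate, then actives titrated to a 50 uM top concentration relative to DMSO.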
# [8] = system: guinea pig Muscarinic, Peripheral (Mperiperal) Receptor, Non-selective Binding, gene 100379235; test: NVS_GPCR_gMPeripheral_NonSelective: NovaScreen (NVS) G Protein-Coupled Receptor Assay for guinea pig Muscarinic, Peripheral (Mperiperal) Receptor, Non-selective Binding (AID 2283250)
# Method in brief: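 Screened in duplicate at 25 uM, hits retested in concentration series to 50 uM max, using bladder membrane radioligand displacement from guinea pig. Filtration and scintillation counting 1 h post-dose, fitted relative to DMSO.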
# [9] = target: human Serotonin, 5-Hydroxytryptamine Receptor 5A (5HT5A), HTR5A (gene 3361) (UniProt P47898); test: NVS_GPCR_h5HT5A: NovaScreen (NVS) G Protein-Coupled Receptor Assay for human Serotonin, 5-Hydroxytryptamine Receptor 5A (5HT5A) (AID 2283251)
# human Serotonin, 5-Hydroxytryptamine Receptor 5A (5HT5A), HTR5A (gene 3361), sequence (P47898 whole entry, looked up): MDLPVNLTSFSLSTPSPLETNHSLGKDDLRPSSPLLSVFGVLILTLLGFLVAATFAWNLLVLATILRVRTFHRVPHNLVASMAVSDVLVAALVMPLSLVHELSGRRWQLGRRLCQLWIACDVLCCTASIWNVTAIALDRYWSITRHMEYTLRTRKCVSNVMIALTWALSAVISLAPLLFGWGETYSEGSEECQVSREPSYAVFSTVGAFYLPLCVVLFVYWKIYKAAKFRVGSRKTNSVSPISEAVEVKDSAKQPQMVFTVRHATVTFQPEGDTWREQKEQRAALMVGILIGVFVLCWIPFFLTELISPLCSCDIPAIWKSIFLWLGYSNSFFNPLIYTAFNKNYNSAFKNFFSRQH
# Method in brief: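 Membranes from HEK293 cells, radioligand binding read by filtration and scintillation after 1 h. Single-concentration duplicate testing at 25 uM, then concentration-response for actives; positive-direction fitting relative to DMSO.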
# [10] = target: human Serotonin, 5-Hydroxytryptamine Receptor 7 (5HT7), HTR7 (gene 3363) (UniProt P34969); test: NVS_GPCR_h5HT7: NovaScreen (NVS) G Protein-Coupled Receptor Assay for human Serotonin, 5-Hydroxytryptamine Receptor 7 (5HT7) (AID 2283255);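 note: hits reduce specific radioligand binding relative to DMSO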
# human Serotonin, 5-Hydroxytryptamine Receptor 7 (5HT7), HTR7 (gene 3363), sequence (P34969 whole entry, looked up): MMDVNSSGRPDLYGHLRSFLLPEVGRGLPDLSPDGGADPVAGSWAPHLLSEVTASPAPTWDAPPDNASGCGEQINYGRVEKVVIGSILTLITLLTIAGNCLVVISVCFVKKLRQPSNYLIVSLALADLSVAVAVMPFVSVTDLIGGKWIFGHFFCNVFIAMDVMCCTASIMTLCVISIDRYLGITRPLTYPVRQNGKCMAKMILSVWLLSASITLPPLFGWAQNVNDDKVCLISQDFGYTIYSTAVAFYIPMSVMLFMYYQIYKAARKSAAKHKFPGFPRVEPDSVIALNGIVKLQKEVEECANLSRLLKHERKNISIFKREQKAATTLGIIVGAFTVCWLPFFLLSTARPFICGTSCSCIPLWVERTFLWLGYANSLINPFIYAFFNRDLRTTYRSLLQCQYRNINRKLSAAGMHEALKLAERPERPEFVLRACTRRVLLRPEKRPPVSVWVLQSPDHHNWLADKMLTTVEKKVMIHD
# Method in brief: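 Filter-bound radioactivity counted after 1 h, with loss of specific radioligand binding fitted against DMSO. Membrane protein came from CHO cells expressing human 5HT7. Chemicals were tested first at 25 uM in duplicate, then in concentration series if active.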
compound,measurement,setting,value
Cc1[nH]nc2c1N=C(c1ccccc1Cl)c1cc([N+](=O)[O-])ccc1N2,outcome,[1],inactive
CN(C)c1ccc(C(=C2C=CC(=[N+](C)C)C=C2)c2ccccc2)cc1,AC50,[2],15 µM (active) and 12.5 µM (active)
same,outcome,[3],inactive
C=CC(C)(CCC=C(C)C)OC(C)=O (stereo not drawn),AC50,[2],46.5 µM (active)
CS(=O)(=O)c1ccc([C@@H](CC2CCCC2)C(=O)Nc2cnccn2)cc1Cl,outcome,[4],inactive
same,outcome,[1],inactive
CN(Cc1cnc2nc(N)nc(N)c2n1)c1ccc(C(=O)N[C@@H](CCC(=O)O)C(=O)O)cc1,outcome,[5],inactive
same,outcome,[1],inactive
same,AC50,[3],9.68 µM (active)
N=C(N)c1ccc(OCCCCCOc2ccc(C(=N)N)cc2)cc1,outcome,[6],inactive
same,AC50,[7],2.4 µM (active)
same,AC50,[8],0.954 µM (active)
same,outcome,[9],inactive
same,AC50,[2],17.2 µM (active)
same,AC50,[10],3.18 µM (active)
CC(C)(C)c1ccc(O)c(O)c1,outcome,[4],inactive
O=C(CCCN1CCC(O)(c2ccc(Cl)cc2)CC1)c1ccc(F)cc1,AC50,[6],10.5 µM (active)
same,AC50,[8],5.15 µM (active)
same,outcome,[9],inactive
O=C1OC2(c3ccccc31)c1cc(I)c(O)c(I)c1Oc1c2cc(I)c(O)c1I,outcome,[2],inactive
same,AC50,[1],6.25 µM (active)
CCCCCCCCCCCCCCCC(=O)OC,outcome,[4],inactive
CCCCCCCCCCCCOS(=O)(=O)O,AC50,[7],25 µM (active)
same,AC50,[4],8.99 µM (active)
same,AC50,[9],9.77 µM (active)
same,AC50,[10],25 µM (active)
CN(C)CCOC(c1ccccc1)c1ccccc1,AC50,[6],0.101 µM (active)
same,AC50,[8],0.574 µM (active)
same,AC50,[2],13 µM (active)
CCCCc1oc2ccccc2c1C(=O)c1cc(I)c(OCCN(CC)CC)c(I)c1,AC50,[9],13.7 µM (active)
same,AC50,[5],7.27 µM (active)
same,outcome,[1],inactive
same,AC50,[10],6.72 µM (active)
